Each structure is given as a SMILES string. Records with an inconclusive call do not appear. Entries that show only a call come without a potency. Activity calls are given as the source filed them. The call rests on the fitted dose curve; in most records, active means well fitted inhibition curve with a large enough effect; inconclusive means small, poorly fitted or top-dose-only effect; inactive means flat fitted curve, though single readings scatter. Peptide text beside a SMILES is read from it. * marks the point of attachment. Cbz = O=C(OCc1ccccc1)*; CH2F = FC*

This experiment has as its system CRL-7250. The experiment in a line: qHTS assay to identify novel small-molecules to repurpose for Merkel cell carcinoma treatment (AID 1296009). Further: nearly all actives have a fitted effect of over 60% in size. The settings on record: MCC and control cell lines, CellTiter-Glo viability, 72 h; series mostly up to 92 µM. In outline: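 Cell viability, measured as CellTiter-Glo luminescence, was normalized between DMSO and no-cell wells. The cells had been exposed to 8- or 11-point compound dilutions for 72 hr at 37 degree celsius.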
In general terms: In qHTS, concentration-response curves come from the screen itself.
On to `C=C(COC(=O)CC(C)C)C1Cc2cc(C(C)=O)ccc2O1` (configuration not stated), for which the Potency entry is “inactive”.
Take `CCOc1nc2c(N)ncnc2n1CC`: the Potency result is “inactive”.
Turning to `COc1ccc(C)c2sc(NC(=O)c3ccncc3)nc12`, the Potency entry is “inactive”.
Still for that read-out and setting: with `C=C1CCC2C(C)(C)CCC[C@]2(C)[C@H]1CC/C(C)=C/C(=O)O` (some centres not stated) the entry was “inactive”; with `Oc1ccc([C@H]2COc3cc(O)ccc3C2)cc1`, “inactive”; with `COc1ccc(CNCc2cccc3ccccc23)cc1`, “inactive”.
Turning to `CC1=C2CC(C)(C)CC2C(O)C2=C(C1)C(=O)OC2O` (configuration not stated), the Potency result is “inactive”.
Same read-out and setting: with `CC(=O)OC1(C)CC(O)C2(O)C=COC(OC3OC(CO)C(O)C(O)C3O)C12` (configuration not stated) the entry was “inactive”; with `O=C1NC(Cc2c[nH]c3ccccc23)C(=O)NC1Cc1cnc[nH]1` (configuration not stated), “inactive”.
Still for that read-out and setting: to `C=CCCN1CCC2(CC1)CN(C(=O)c1c(F)cccc1F)c1ccc(Cl)cc12` belongs “inactive”.
Same read-out and setting: to `C=CC1(C)CC2=CCC3C(C)(C(=O)O)CCCC3(C)C2CC1OC(C)=O` (configuration not stated) belongs “inactive”.
On to `C=C1CC[C@@H]2[C@@](C)(CO[C@@H]3O[C@H](CO)C(O)[C@H](O)C3O)[C@H](O)CC[C@@]2(C)[C@@H]1CC/C(C)=C/CO` (some centres not stated), for which the outcome is “inactive [at 9.27 µM]”.
On to `Cn1ccnc1CCOC(c1cc2nccc(C(=O)O)c2[nH]1)c1ccccc1Cl` (configuration not stated), for which the Potency result is “inactive”.
On the same count and under the same terms, to `C[C@H]1CC[C@@]2(OC1)O[C@H]1CC3C4CC[C@H]5C[C@@H](O)CC[C@]5(C)C4=CC(=O)[C@]3(C)[C@H]1[C@@H]2C` (some centres not stated) belongs “inactive”; to `CC(C)(C)NCCCNC(=O)c1cccc(Br)c1`, “inactive”.
The same measure, in the same setting: to `O=C(O[C@H]1[C@@H]2C[C@@H]3OC[C@@](O)([C@H]2[C@H](O[C@@H]2O[C@H](CO)[C@@H](O)[C@H](O)[C@H]2O)O3)[C@@H]1O)c1ccccc1` belongs “inactive”; to `COC(=O)C1=CO[C@@H](O[C@@H]2O[C@H](CO)[C@@H](O)[C@H](O)[C@H]2O)[C@H]2[C@@H]1[C@H](O)C[C@]2(C)O`, “inactive”.
On the same count and under the same terms, to `CC/C(=C(\c1ccc(O)cc1)c1ccc(OCCNC)cc1)c1ccccc1` belongs “inactive”; to `Cc1ccc(-c2c(-c3nn(C)c4ncnc(N5CCC(N6CCCCC6)C5)c34)cnn2C)cc1` (configuration not stated), “inactive”.
Consider `CC(=O)[C@@H]1CC[C@]2(C(=O)O)CC[C@]3(C)C(CCC4[C@@]5(C)CC[C@H](O)C(C)(C)C5CC[C@]43C)C12` (some centres not stated), for which the Potency result is “inactive”.
On the same count and under the same terms, to `Cc1ncc([N+](=O)[O-])n1C[C@H](O)CN1CCOCC1` belongs “inactive”; to `CC(=O)OC1C(OC(=O)c2ccccc2)C2C(C)(C)CCC(OC(C)=O)C2(C)C23CCC(C)(C2)C(=O)CC13` (configuration not stated), “inactive”; to `CCC(C)/C=C(C)/C=C/C1=CC2=C(Cl)C(=O)C(C)(OC(C)=O)C(=O)C2(O)C(OC)O1` (configuration not stated), “inactive”.
On the same count and under the same terms, to `C=C1C(O)CC2C(C(=O)O)=COC(O[C@@H]3O[C@H](COC(=O)c4ccc(O)cc4)[C@@H](O)[C@H](O)[C@H]3O)C12` (some centres not stated) belongs “inactive”.
Take `COC(=O)CC[C@H](NC(=O)[C@H](CC(C)C)NC(=O)OCc1ccccc1)C(=O)N[C@@H](Cc1cnc[nH]1)C(=O)N[C@@H](CC(=O)OC)C(=O)CF` (Cbz-LE(OMe)HD(OMe)-CH2F): the outcome was “inactive [at 9.27 µM]”.
As for `COc1cccc(CN(C(=O)CC(C)(C)C)[C@H]2C[C@H](C(=O)N3CCNCC3)N(Cc3ccc4c(c3)OCO4)C2)c1`, the Potency result was “inactive”.
Take `O=C(O)Cc1cc(I)c(Oc2ccc(O)c(I)c2)c(I)c1`: the Potency entry is “inactive”.
On the same count and under the same terms, with `C=C(C)[C@@H]1CC[C@]2(C(=O)O)CC[C@]3(C)C(CCC4[C@]5(C)C(CC[C@]43C)C(C)(C)[C@@H](O)[C@@H]5C(=O)O)C12` (some centres not stated) the entry was “inactive”.
Same read-out and setting: to `C=C1C[C@]23C[C@H]1CC[C@H]2[C@]1(C)CCC[C@@](C)(C(=O)O)[C@H]1[C@@H]3C(=O)O` belongs “inactive”; to `Cc1ccc(Nc2nnc(-c3ccc([N+](=O)[O-])cc3)o2)cc1Cl`, “inactive”.
As for `CC(=O)c1ccc(O[C@@H]2OC[C@@H](O)[C@H](O)[C@H]2O[C@]2(CO)O[C@H](CO)[C@@H](O)[C@@H]2O)c(O)c1`, the Potency entry is “inactive”.
On the same count and under the same terms, with `CC(=O)C=C=C1C(C)(C)CC(O[C@@H]2O[C@H](CO)[C@@H](O)[C@H](O)[C@H]2O)CC1(C)O` (some centres not stated) the entry was “inactive”; with `O=C(O)c1cc(C(F)(F)F)ccc1N1CC[C@H](OCc2ccccn2)C1`, “inactive”; with `CC(CC12CCCN1C(=O)C1CCCN1C2=O)OC(N)=O` (configuration not stated), “inactive”.
Still for that read-out and setting: to `C=C1C(OC(C)=O)CCC2(C)CC3(O)OC(=O)C(C)=C3CC12` (configuration not stated) belongs “inactive”; to `CN1CCc2cc(Cl)c(O)cc2[C@@H](c2cccc3c2OCC3)C1`, “inactive”.
The same measure, in the same setting: to `CCOc1ncc(S(=O)(=O)N2CCN(CC)CC2)cc1-c1nc2c(CC)n(CCOC)nc2c(=O)[nH]1` belongs “inactive”.
